Our source for the growth values is PubChem BioAssay (NCI).

Assay in all cases: NCI-60 one-dose screen, 48 h (100 = growth as untreated, 0 = no growth, -100 = all killed)
Holding throughout (conditions): 10 µM unless noted

Assay [1] concerns SR leukemia.
The subject of assay [2] is RPMI-8226 leukemia.
Assay [3] concerns OVCAR-8 ovarian.
Assay [4] concerns OVCAR-5 ovarian.
Assay [5] concerns OVCAR-4 ovarian.
The subject of assay [6] is SK-OV-3 ovarian.
The subject of assay [7] is IGROV1 ovarian.
Assay [8] relates to OVCAR-3 ovarian.
In assay [9] the test system is HS 578T breast.
For assay [10], the system named is NCI/ADR-RES ovarian.

Compounds without any hit were thinned out: in the full panel of roughly 83,000, 20% have a hit.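 Cells were grown in 96-well plates and exposed to the test compound at a single concentration for 48 hours; results are reported as percent growth, with values below 10 considered active.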 A number with no mark means an inactive call. Calls of active or inactive are those of the source.

Regarding `O=[N+]([O-])c1cccc(-c2cc(-c3cc(Br)ccc3O)[nH]n2)c1`, the growth in [1] is 19.7%; in assay [2] it was -2.85% (active); in assay [3], 33.9%; in assay [4], 55.4%; in assay [5], 16.3%; in assay [6] it was 30.6%. The growth is 13.7% in assay [7], 2.12% (active) in [8], 46.6% in [9] and 19.2% in [10].
Regarding `Cc1c(C2=NNC(c3ccc4c(c3)OCO4)C2)[n+]([O-])c2ccccc2[n+]1[O-]` (stereo not given), the growth in assay [1] is 92.2%; in assay [2] it was 98.9%; in [3] it was 109%; in assay [4], 91.9%; in [5], 76.3%; in assay [6], 97.1%. Further, the growth in assay [7] was 84.4%; in assay [8], 93.4%; in assay [9], 94.3%; in [10], 95.4%.
For the compound `CC(C)CCN(CCCNc1c2c(nc3ccccc13)CCCC2)CCC(C)C`, the growth in assay [1] was 5.77% (active); in [2], 56.4%; in [3], 91.1%; in [4], 83.6%; in assay [5], 66.3%; in [6], 94.3%. The growth in assay [7] is 81.8%; in assay [8], 93.9%; in assay [9], 87.6%; in assay [10] it was 87.8%.
For `O=C1Nc2cc(Cl)ccc2/C1=C/c1ccc(N2CCOCC2)s1`, the growth in [1] was 97%; in assay [2], 85.7%; in [3] it was 98.2%; in assay [4], 94.4%; in [5], 99.1%; in assay [6], 113%. The growth is 45.3% in [7], 115% in [8], 129% in assay [9] and 99.8% in assay [10].
As for `O=[N+]([O-])c1c(S(=O)(=O)O)cc2cc(S(=O)(=O)O)ccc2c1[N+](=O)[O-]`, the growth in assay [1] is 103%; in assay [2], 109%; in assay [3] it was 114%; in [4] it was 97.2%; in assay [5], 114%; in [6] it was 122%. In addition, the growth in assay [7] was 103%; in [8], 104%; in assay [9] it was 98.7%; in assay [10] it was 102%.
As to `CC(CCc1ccccc1)NC(=O)c1n[nH]c(=O)c2ccccc12` (stereo not given), the growth in [1] was 60.7%; in assay [2] it was 85.6%; in [3], 101%; in assay [4], 118%; in assay [5], 102%; in assay [6], 118%. The growth in assay [7] is 3.79% (active); in assay [8] it was 112%; in [9] it was 96.8%; in assay [10] it was 121%.
`FC(F)(F)c1cccc(-n2nnc3cnc(Nc4ccc(N5CCCCC5)cc4)nc32)c1`: the growth in assay [1] was 29.2%; in assay [2], 90.9%; in assay [3], 37.5%; in [4] it was 74.3%; in [5], -9.56% (active); in assay [6], 80.2%. Besides, the growth is 88.8% in [7], 82.4% in assay [8], 76.5% in assay [9] and 76.9% in assay [10].
For the compound `O=C(CCl)NCCNc1nccc(Nc2ccc(S(=O)(=O)Nc3ccccn3)cc2)n1`, the growth in assay [1] is 19.4%; in assay [2], 14.8%; in assay [3], 32.7%; in assay [4], 15.7%; in [5], 29.4%; in assay [6], 61.9%. Further, the growth was 8.94% (active) in [7], -6.7% (active) in assay [8], 73.1% in [9] and 46.5% in assay [10].
For `O=C1CCC/C=C\C[C@H]2C=CC(=O)/C2=C/C[C@H](C/C=C\CC(F)(F)F)O1`, the growth in assay [1] is 4.02% (active); in assay [2], -4.51% (active); in assay [3], 10.4%; in assay [4] it was -6.91% (active); in assay [5], 20.6%; in assay [6] it was -7.52% (active). The growth in assay [7] is -25.8% (active); in assay [8], -69.7% (active); in assay [9], 23.2%; in assay [10] it was 8.83% (active).
`Nc1ccccc1C#C/C=C\C#Cc1cccc(O)c1`: the growth in [1] is 13%; in assay [2], 34%; in [3] it was 84.9%; in assay [4] it was 62.6%; in assay [5], 45%; in assay [6], 74.4%. For the same compound, the growth in assay [7] was -19.5% (active); in [8], 43%; in assay [9], 64.3%; in assay [10], 31.8%.
Take `CN(C)C/C=C/C(=O)Nc1cc2c(Nc3ccc(F)c(Cl)c3F)ncnc2cc1OCCOC(F)F`: the growth in assay [1] is 14.8%; in assay [2], 11.4%; in [3], 26.6%; in assay [4], 26.6%; in assay [5], 16%; in assay [6], 0.142% (active). Moreover, the growth was -15.6% (active) in assay [7], -15.4% (active) in assay [8], -19.2% (active) in assay [9] and 20.1% in [10].
Regarding `Cc1ccc2nc(-c3c(N)n[nH]c3CCCO)[nH]c(=O)c2c1`, the growth in assay [1] was 77.2%; in assay [2], 91.6%; in assay [3] it was 105%; in [4] it was 110%; in [5] it was 106%; in assay [6], 108%. Also, the growth was 7.26% (active) in assay [7], 115% in assay [8], 103% in assay [9] and 102% in assay [10].
With `O=C(Nc1ccc(I)cc1)c1cc([N+](=O)[O-])ccc1O`, the growth in [1] was 36.6%; in assay [2], 10.1%; in assay [3], 39.9%; in assay [4], 54.8%; in assay [5] it was 30.3%; in assay [6] it was 38.6%. Also, the growth in assay [7] was 39.6%; in assay [8] it was 18.3%; in [9], 16.1%; in assay [10], 29.1%.
